# Tests used:
# Experiment in all cases: universal protein binding microarray (PBM); transcription factors of Arabidopsis thaliana; high values mean tight binding
# Settings in all cases: protein: recombinant; tags: GST; chain copies: 2; dsDNA, one strand shown
# GST-ANAC092(1-176) = biological target: T1, GST-ANAC092(1-176) (Arabidopsis thaliana, UniProt Q9FKA0 1-176)
# T1 sequence: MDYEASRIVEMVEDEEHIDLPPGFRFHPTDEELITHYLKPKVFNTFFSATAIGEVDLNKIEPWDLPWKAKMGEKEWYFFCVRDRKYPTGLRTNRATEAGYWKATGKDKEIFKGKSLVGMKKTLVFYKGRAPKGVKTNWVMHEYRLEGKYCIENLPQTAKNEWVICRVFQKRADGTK
# In short: (§1)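 Binding is expressed as the normalised enrichment score (E-score). Proteins carrying a GST tag, whether NAC-domain, full-length or DNA-binding-domain forms, were induced in cells, and zinc acetate was added for zinc-finger proteins. After purification on glutathione–Sepharose 4B and quantification by A280 or anti-GST western blot, each was applied in duplicate at 200 to 500 nM final to custom all-10-mer Agilent 4 × 180K arrays made double-stranded by primer extension. Gapped and ungapped 8-mers were scored.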
# GST-NTL6(1-168) = GST-NTL6(1-168) (Arabidopsis thaliana, UniProt Q9SCK6 1-168)
# In short: as §1
# GST-ANAC019 NAC domain = biological target: T2, GST-ANAC019 NAC domain (Arabidopsis thaliana, UniProt Q9C932 14-162)
# T2 sequence: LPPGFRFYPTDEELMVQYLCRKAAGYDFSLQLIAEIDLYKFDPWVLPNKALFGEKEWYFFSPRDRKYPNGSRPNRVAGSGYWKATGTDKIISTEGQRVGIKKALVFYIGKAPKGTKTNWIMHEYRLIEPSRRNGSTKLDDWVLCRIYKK
# In short: as §1
# GST-ANAC055(1-171) = biological target: T3, GST-ANAC055(1-171) (Arabidopsis thaliana, UniProt Q9LDY8 1-171)
# T3 sequence: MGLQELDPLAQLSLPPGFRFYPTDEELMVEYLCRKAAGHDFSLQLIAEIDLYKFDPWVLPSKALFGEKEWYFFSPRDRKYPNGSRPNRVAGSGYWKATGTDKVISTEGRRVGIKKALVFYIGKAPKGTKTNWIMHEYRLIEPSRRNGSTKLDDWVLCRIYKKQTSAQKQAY
# In short: as §1
# GST-ATAF1 NAC domain = biological target: T4, GST-ATAF1 NAC domain (Arabidopsis thaliana, UniProt Q39013 7-158)
# T4 sequence: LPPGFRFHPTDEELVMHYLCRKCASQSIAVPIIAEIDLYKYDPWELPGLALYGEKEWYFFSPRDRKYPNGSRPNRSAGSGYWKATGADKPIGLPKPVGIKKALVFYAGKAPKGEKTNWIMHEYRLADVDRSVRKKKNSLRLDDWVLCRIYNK
# In short: as §1
# [1] = biological target: T5, GST-ANAC092(1-285) full length (Arabidopsis thaliana, UniProt Q9FKA0 1-285)
# T5 sequence: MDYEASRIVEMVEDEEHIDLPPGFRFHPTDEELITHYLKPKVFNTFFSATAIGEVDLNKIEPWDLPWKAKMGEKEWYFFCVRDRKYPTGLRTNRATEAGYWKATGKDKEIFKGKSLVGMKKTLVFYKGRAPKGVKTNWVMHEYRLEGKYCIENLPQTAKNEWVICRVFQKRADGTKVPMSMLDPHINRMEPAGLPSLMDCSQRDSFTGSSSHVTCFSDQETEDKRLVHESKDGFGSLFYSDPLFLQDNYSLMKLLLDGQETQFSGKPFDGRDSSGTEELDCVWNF
# In short: as §1
# GST-NST2(1-184) = biological target: T6, GST-NST2(1-184) (Arabidopsis thaliana, UniProt Q9M274 1-184)
# T6 sequence: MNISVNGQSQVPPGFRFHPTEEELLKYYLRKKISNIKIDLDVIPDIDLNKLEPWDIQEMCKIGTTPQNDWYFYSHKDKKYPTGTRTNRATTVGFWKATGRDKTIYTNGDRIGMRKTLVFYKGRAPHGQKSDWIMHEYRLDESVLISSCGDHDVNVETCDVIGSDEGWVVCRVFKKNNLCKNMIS
# In short: as §1
# GST-NTL8 NAC domain = biological target: T7, GST-NTL8 NAC domain (Arabidopsis thaliana, UniProt Q9XIN7 14-156)
# T7 sequence: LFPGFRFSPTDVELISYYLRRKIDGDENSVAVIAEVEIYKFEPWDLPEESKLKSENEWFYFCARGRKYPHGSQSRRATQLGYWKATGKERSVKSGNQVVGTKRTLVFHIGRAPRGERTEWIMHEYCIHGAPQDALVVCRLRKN
# In short: as §1
# GST-SND1(1-203) = biological target: T8, GST-SND1(1-203) (Arabidopsis thaliana, UniProt Q9LPI7 1-203)
# T8 sequence: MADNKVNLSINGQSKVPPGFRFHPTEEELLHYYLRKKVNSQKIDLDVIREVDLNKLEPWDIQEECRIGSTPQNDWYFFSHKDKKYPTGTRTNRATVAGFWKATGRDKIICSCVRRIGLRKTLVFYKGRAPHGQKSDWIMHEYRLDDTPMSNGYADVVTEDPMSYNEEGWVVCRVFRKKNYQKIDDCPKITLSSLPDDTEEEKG
# In short: as §1
# GST-VND3 NAC domain = biological target: T9, GST-VND3 NAC domain (Arabidopsis thaliana, UniProt Q9FH59 12-162)
# T9 sequence: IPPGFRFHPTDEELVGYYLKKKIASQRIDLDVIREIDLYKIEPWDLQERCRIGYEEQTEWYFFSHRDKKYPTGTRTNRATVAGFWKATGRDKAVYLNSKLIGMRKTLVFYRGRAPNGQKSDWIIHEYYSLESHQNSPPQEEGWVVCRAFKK
# In short: as §1
# GST-VND7 NAC domain = biological target: T10, GST-VND7 NAC domain (Arabidopsis thaliana, UniProt Q9C8W9 9-158)
# T10 sequence: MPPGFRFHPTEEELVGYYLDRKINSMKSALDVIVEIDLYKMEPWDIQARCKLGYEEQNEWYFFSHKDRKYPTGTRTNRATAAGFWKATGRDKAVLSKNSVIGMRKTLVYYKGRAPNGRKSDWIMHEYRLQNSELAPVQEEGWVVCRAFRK
# In short: as §1
# GST-NAP(1-166) = biological target: T11, GST-NAP(1-166) (Arabidopsis thaliana, UniProt O49255 1-166)
# T11 sequence: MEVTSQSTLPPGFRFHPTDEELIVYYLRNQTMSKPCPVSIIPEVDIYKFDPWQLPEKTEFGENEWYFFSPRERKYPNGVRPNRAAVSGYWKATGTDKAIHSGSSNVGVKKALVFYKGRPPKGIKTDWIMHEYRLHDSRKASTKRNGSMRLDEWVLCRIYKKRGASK
# In short: as §1
# Sequence of GST-NTL6(1-168) (Q9SCK6 1-168): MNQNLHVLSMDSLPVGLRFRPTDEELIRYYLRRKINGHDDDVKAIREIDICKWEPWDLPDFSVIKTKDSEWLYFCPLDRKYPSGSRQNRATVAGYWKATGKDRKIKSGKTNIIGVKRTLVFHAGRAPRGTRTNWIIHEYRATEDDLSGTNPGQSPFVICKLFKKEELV
Sequence,binding signal (GST-ANAC092(1-176)),binding signal (GST-NTL6(1-168)),binding signal (GST-ANAC019 NAC domain),binding signal (GST-ANAC055(1-171)),binding signal (GST-ATAF1 NAC domain),binding signal [1],binding signal (GST-NST2(1-184)),binding signal (GST-NTL8 NAC domain),binding signal (GST-SND1(1-203)),binding signal (GST-VND3 NAC domain),binding signal (GST-VND7 NAC domain),binding signal (GST-NAP(1-166))
AGAAGCAA,0.381 E-score,0.361 E-score,0.0522 E-score,0.119 E-score,0.0783 E-score,0.42 E-score,0.284 E-score,0.218 E-score,0.382 E-score,0.109 E-score,0.234 E-score,–
TAAGTTAA,0.191 E-score,0.418 E-score,0.132 E-score,0.0747 E-score,0.157 E-score,0.3 E-score,0.184 E-score,–,0.297 E-score,0.188 E-score,0.0557 E-score,–
TAAGCAAA,0.201 E-score,0.431 E-score,0.113 E-score,0.208 E-score,0.202 E-score,0.308 E-score,0.291 E-score,0.241 E-score,0.409 E-score,0.248 E-score,0.252 E-score,0.103 E-score
GTACGCAA,0.482 E-score,0.121 E-score,0.445 E-score,0.411 E-score,0.407 E-score,0.487 E-score,0.394 E-score,0.0545 E-score,0.47 E-score,0.413 E-score,0.437 E-score,0.456 E-score
GTAACTTA,0.271 E-score,0.375 E-score,–,0.185 E-score,0.233 E-score,0.357 E-score,0.306 E-score,0.229 E-score,0.43 E-score,0.195 E-score,0.141 E-score,0.133 E-score
ATAGCGTA,0.437 E-score,0.0935 E-score,–,0.136 E-score,0.165 E-score,0.438 E-score,0.355 E-score,–,0.476 E-score,0.137 E-score,0.254 E-score,0.128 E-score
TGGAGTAA,0.319 E-score,0.105 E-score,–,0.128 E-score,0.11 E-score,0.342 E-score,0.317 E-score,–,0.454 E-score,0.0609 E-score,0.131 E-score,–
GCAAGCAA,0.367 E-score,0.26 E-score,0.167 E-score,0.0669 E-score,–,0.42 E-score,0.28 E-score,0.0916 E-score,0.4 E-score,0.0906 E-score,0.216 E-score,–
ATACTTAA,0.0831 E-score,0.445 E-score,–,0.14 E-score,0.245 E-score,0.164 E-score,0.224 E-score,0.154 E-score,0.246 E-score,0.187 E-score,0.106 E-score,0.0565 E-score
CAAGCAAC,0.426 E-score,0.239 E-score,0.1 E-score,0.139 E-score,–,0.442 E-score,0.311 E-score,0.13 E-score,0.435 E-score,0.164 E-score,0.139 E-score,–
TACGCTAA,0.433 E-score,0.118 E-score,–,0.0682 E-score,0.19 E-score,0.44 E-score,0.331 E-score,–,0.475 E-score,0.171 E-score,0.131 E-score,–
CTAAGTTA,0.294 E-score,0.393 E-score,–,0.13 E-score,0.173 E-score,0.279 E-score,0.282 E-score,–,0.413 E-score,0.21 E-score,0.0803 E-score,–
TAAGGAAA,0.212 E-score,0.478 E-score,–,0.109 E-score,0.157 E-score,0.252 E-score,0.152 E-score,0.424 E-score,0.334 E-score,0.16 E-score,0.0908 E-score,0.0748 E-score
GTAGCGTA,0.427 E-score,0.111 E-score,–,0.205 E-score,0.288 E-score,0.47 E-score,0.381 E-score,–,0.489 E-score,0.239 E-score,0.267 E-score,0.27 E-score
AGGGTAAG,0.0785 E-score,0.245 E-score,0.0566 E-score,–,–,–,0.0565 E-score,0.429 E-score,0.111 E-score,0.0682 E-score,0.0597 E-score,0.0509 E-score

# From PMC4081100, “A DNA-binding-site landscape and regulatory network analysis for NAC transcription factors in Arabidopsis thaliana”
